HT1080 IDH1KD tx: kills HT-1080 cells with IDH1 knockdown | HT-1080 IDH1 knockdown viability, ATP luminescence, 48 h | Potency, µM (highest dose often 46.1 µM), for inactives: top-dose activity, negative = toxicity, hits mostly cytotoxic | 360,000 tested, 2% active;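 note: 0% = DMSO wells and -100% = cell-free medium wells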
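% activity derives from luminescence (CellTiter-Glo), normalised to DMSO and no-cell wells. HT-1080-IDH1KD cells, 750/well, had 48 h compound exposure at 37 °C.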
HepG2 viability: counter-screen for TGF-b inhibitors: cytotoxicity in HepG2 cells | HepG2 CAGA-GFP viability, ATP luminescence, 18 h | Potency, µM (titrated, usually from 46.1 µM), for inactives: at the highest dose activity change, negative = cytotoxicity, actives largely listed as cytotoxic | 410,000 tested, 0.76% active | AID 588856
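CellTiter-Glo luminescence gave cytotoxicity after 18 hours at 37 degrees C. The cells were HepG2 CAGA-GFP in 1% FBS DMEM, stimulated with 500 pg/mL TGF-beta after compound addition. %Activity was normalised to no-cell wells (complete cell-killing) and DMSO (no toxicity), and curves were fitted and classified.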
ATXN2 expr inh: inhibitors of ATXN2 expression; HEK-293 ATXN2-luciferase reporter, luminescence, 24 h; Potency, µM (top dose mostly 57 µM), for the others: at the top dose activity change, negative = inhibition, hits mostly inhibitors; 360,000 tested, 0.72% active; AID 1745845; note: % is set by controls: 0 for no effect and ±100 for the full control effect; nearly all actives have a fitted effect of over 55% in size
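ATXN2-luciferase reporter cells (luciferase flanked by upstream and downstream ATXN2 gene portions) were treated 24 h at 37 °C with compounds at up to 57 uM. SteadyGlo luminescence gave expression; GF-AFC fluorescence gave viability.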
TGFb inhibitor: TGF-b pathway inhibition; HepG2 CAGA-GFP TGF-b/SMAD3 reporter, GFP fluorescence, 18 h; TGF-beta stimulated, 500 pg/mL final; Potency, µM (series often up to 46.1 µM), without a hit: top-dose activity, negative = inhibition, hits mostly inhibitors; 410,000 tested, 1.2% active; AID 588855; note: % is set by controls: 0 for no effect and ±100 for the full control effect; nearly all actives have a fitted effect of over 65% in size
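Cell-based qHTS in HEPG2 carrying a CAGA-GFP Smad reporter; compounds added before 500 pg/mL final TGF-beta, 18 h incubation at 37 degrees C, GFP fluorescence quantified per cell by imaging cytometry.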
S2 tox: cell viability loss in ATXN counter-screen; 400,000 tested, 0.49% active; Potency, µM (top dose mostly 56.7 µM), actives largely listed as cytotoxic; S2 cells (HEK-293 line with an ATXN2-luciferase reporter) viability, CellTiter-Fluor protease fluorescence, 24 h; note: nearly all actives have a fitted effect of over 40% in size
HT1080-NT tox: kills 2HG-producing HT-1080-NT fibrosarcoma cells | Potency, µM (highest dose often 46.1 µM), inactives show top-dose activity, negative = less viability, hits mostly cytotoxic | HT-1080-NT fibrosarcoma viability, CellTiter-Glo ATP luminescence, 48 h | 360,000 tested, 1.6% active;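 note: NT is the 2HG producing partner of a matched IDH1 knockdown line; 0% = DMSO-treated cells and -100% = media-only wells without cells; nearly all actives have a fitted effect of over 55% in size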
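Luminescent CellTiter-Glo readout after 48 hours of compound exposure at 37 degrees C defined viability of HT-1080-NT cells. Activity was normalized to DMSO wells and cell-free media wells; concentration-response curves were fitted and assigned curve classes.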
* = called active by the depositor; i = inactive; ? = inconclusive; / = no result given; ! = not confirmed by another sample. This is a sample that favours compounds with a hit; in the whole collection about 3.8% have one here. Calls come from the whole dose curve; as a rule, active = well fitted curve in the direction sought with a large enough effect; inconclusive = small, poorly fitted or top-dose-only effect, or another doubt; inactive = no such curve, though single readings can be large; an effect the other way counts as inactive or inconclusive. Potency is the fitted concentration of half-maximal effect.

SMILES	HT1080 IDH1KD tx	HepG2 viability	ATXN2 expr inh	TGFb inhibitor	S2 tox	HT1080-NT tox
Cc1c(C(=O)OCC2CCCO2)[nH]c2c1C(=O)CC(c1ccco1)C2 (stereo not drawn)	2.91µM*	-25.1%	-5.4%	-3.0%	i	?
CCOc1ccc(NC(=O)CN(C)C(=O)c2cn(-c3ccc(F)cc3)nc2-c2cccc(OC)c2)cc1OCC	-11.6%	-12.7%	?	?	i	-11.1%
COc1cc(=O)n2c(c1C(=O)N(C)Cc1cscn1)CCN(Cc1ccc3c(c1)OCCO3)CC2	/	/	/	/	i	/
Cc1cc(C)c(O)c(-c2cc(C(=O)Nc3ccc(S(=O)(=O)N4CCOCC4)cc3)[nH]n2)c1	?	-60.5%	17.8µM*	?	?	20.6µM*
COc1cccc(CN2CCC2(C)C(=O)Nc2cccc3cccnc23)c1OC (stereo not drawn)	?	-56.9%	2.51µM*	11.2µM*	?	?
CCC(CN)=C(c1ccccc1)c1ccccc1	/	/	?	/	i	/
CCN(CC)c1ccc(/C=N/NC(=O)Cc2nnc(NC(=O)Nc3ccccc3)s2)cc1	14.6µM*	-157.2%	0.0%	?	i	20.6µM*
COc1ccc(N2C(=O)CC(Nc3ccc(C(=O)O)cc3)C2=O)cc1OC (stereo not drawn)	10.3%	4.5%	-14.0%	6.1%	/	-0.6%
COc1ccc(NC(=O)/C(Cl)=C(/Cl)S(=O)Cc2ccccc2Cl)cn1 (stereo not drawn)	16.4µM*	11.2µM*	0.844µM*	3.55µM*	0.597µM*	1.3µM*
CC1(C)S[C@@H]2[C@H](NC(=O)COc3ccccc3)C(=O)N2[C@@H]1C(=O)OCc1cccc2cccnc12	/	10.4%	/	?	/	/
Cc1ccc2nc(-c3ccc4c(c3)OCCO4)cn2c1	2.31µM*	-44.9%	?	-17.4%	i	3.66µM*
CCOC(=O)c1cnn(-c2ccc(C(=O)Nc3cc(OC)c(OC)c(OC)c3)cc2)c1N	/	-17.7%	0.3%	1.6%	i	/
COc1ccc(CCN(C)CC(O)COC(c2ccc(F)cc2)c2ccc(F)cc2)cc1OC (stereo not drawn)	?	-93.4%	-19.7%	-110.1%	i	23.1µM*
N#Cc1cccnc1N1CCN(C(=O)c2cccc3c2C(=O)c2ccc(Cl)cc2S3(=O)=O)CC1	-23.8%	-1.7%	?	2.9%	20µM*	?
CC(=O)N1CCN(C(=O)CCc2nc3ccccc3c(=O)[nH]2)CC1	9.0%	3.0%	-8.7%	-16.2%	i	-1.5%
COc1ccccc1-c1cc(C(F)(F)F)nc(S(=O)(=O)CCCC(=O)Nc2ccccc2F)n1	/	11.2µM*	/	3.55µM*	/	/
Cc1cccc(OCCN2C(=O)C(=O)c3cccc(C)c32)c1	0.9%	-4.2%	-7.7%	13.3%	i	-4.8%
OCC#Cc1ncc(C(F)(F)F)cc1Cl	?	1.5%	8.7%	-8.5%	i	20.6µM*
CC(C)COc1ccc(C(=O)N2CCC(c3nc4ccccc4s3)CC2)cc1	/	-21.9%	-11.8%	?	i	/
CCC(C)(C)n1nnnc1C(c1cc2ccc(OC)cc2[nH]c1=O)N1CCc2ccccc21 (stereo not drawn)	11.2µM*	-1.4%	-11.6%	?	?	?
C[C@H](NC(=O)C(=O)Nc1ccccc1C(C)(C)C)C(=O)N[C@@H](CC(=O)O)C(=O)COc1c(F)c(F)cc(F)c1F	/	/	-0.3%	/	/	/
CC1CCN(CC(=O)n2c3c(c4ccccc42)CCCC3)CC1	?	-21.5%	-7.4%	0.0%	i	?
CC(C)c1csc(CN2CCN(Cc3ccc(F)cc3)C(CCO)C2)n1 (stereo not drawn)	-11.4%	9.8%	-19.5%	3.55µM*	i	-16.1%
Cc1cccc2cc(CN(CCCN(C)C)C(=S)NCCc3ccccc3)c(=O)[nH]c12	-17.9%	5.1%	-15.1%	-29.4%	i	-20.3%
CC(C)=CCc1c(O)cc2oc3c(CC=C(C)C)c(O)c(O)c(CC=C(C)C)c3c(=O)c2c1O	?	8.91µM*	?	6.31µM*	?	?
C[N+]1(CCCOC(=O)C2(c3ccccc3)CCCC2)CCOCC1	-1.9%	11.2µM*	-1.8%	?	i	-4.5%
CC(C)(C)OC(=O)N1CCC(c2c(C(=O)NCc3ccc4c(c3)OCO4)cnn2-c2ccc(F)cc2F)CC1	/	-19.5%	/	12.6µM*	/	/
CC1(C)CC(O)CC(C)(C)N1[O]	/	/	16.5%	/	/	/

Screening results as filed in PubChem.
